# Source: PubChem BioAssay (Tox21)
# Unmarked numbers belong to inactive results. Records with an inconclusive call do not appear. Entries that show only a call come without a potency. Activity calls are given as the source filed them. Unless noted, calls follow the shape of the dose curve; as a rule, active = well fitted curve in the direction sought with a large enough effect in the repeat runs; inconclusive = weak or mixed curves; inactive = no such curve, though single readings can be large; an effect the other way counts as inactive or inconclusive.
# Key:
# [1] = qHTS assay to identify small molecule antagonists of the TGF-beta/Smad signaling pathway - cell viability counter screen (AID 1346824); also: nearly all actives have a fitted effect of over 50% in size
# Method in brief: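 SBE-bla HEK 293T cells, incubated overnight, then compound plus 0.25 ng/mL TGF-beta1 (stock added) for 5 hr at 37 C. Viability was read in the same wells by CellTiter-Glo luminescence after 30 min at room temperature.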
# [2] = qHTS assay to identify small molecule agonists of the TGF-beta/Smad signaling pathway - cell viability counter screen (AID 1346829); also: top concentration of the series differs between compounds; nearly all actives have a fitted effect of over 45% in size
# Method in brief: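 HEK 293T SBE-bla line, 5 hr compound exposure at 37 C, multiplexed CellTiter-Glo viability read by luminescence.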
# [3] = qHTS assay to identify small molecule agonists of the TGF-beta/Smad signaling pathway (AID 1346859; active = well fitted activation curve with a large enough effect in the signal ratio in the repeat runs, not every such curve was filed as active; the % refers to the signal ratio; also: series mostly up to about 77 µM)
# Method in brief: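 Dual-wavelength fluorescence (460/530 nm emission) quantified beta-lactamase expression under the Smad binding element in HEK 293T cells following 5 hr compound treatment at 37 C.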
# [4] = target: Thyrotropin-releasing hormone receptor (Homo sapiens) (UniProt P34981); experiment: qHTS assay to identify small molecule antagonists of the thyrotropin-releasing hormone receptor (TRHR) signaling pathway (AID 1346877; active = well fitted inhibition curve with a large enough effect in the repeat runs, not every such curve was filed as active; also: series mostly up to about 51 µM)
# Sequence of Thyrotropin-releasing hormone receptor (Homo sapiens) (P34981 whole entry, looked up): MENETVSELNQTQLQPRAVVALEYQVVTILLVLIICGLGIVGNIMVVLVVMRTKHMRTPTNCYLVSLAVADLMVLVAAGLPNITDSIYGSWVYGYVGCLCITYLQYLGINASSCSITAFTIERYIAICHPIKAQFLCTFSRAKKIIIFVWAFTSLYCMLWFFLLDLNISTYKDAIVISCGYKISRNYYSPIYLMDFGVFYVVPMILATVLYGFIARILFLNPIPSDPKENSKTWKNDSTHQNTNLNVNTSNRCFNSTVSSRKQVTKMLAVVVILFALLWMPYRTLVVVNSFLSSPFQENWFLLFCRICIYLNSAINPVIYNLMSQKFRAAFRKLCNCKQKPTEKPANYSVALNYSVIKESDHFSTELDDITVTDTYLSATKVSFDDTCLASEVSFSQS
# Method in brief: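 Human TRHR in HEK293 cells; inhibition of the intracellular calcium rise triggered by 1 nM TRH was followed by fluorescence over 3 min. Compounds were run at 15 concentrations, three replicates each.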
# [5] = target: Thyrotropin-releasing hormone receptor (Homo sapiens) (UniProt P34981); experiment: qHTS assay to identify small molecule agonists of the thyrotropin-releasing hormone receptor (TRHR) signaling pathway (AID 1346891; calls by dose curve;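 also: HEK293 cells expressing TRHR with calcium dye readout; series mostly up to about 58 µM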)
# Method in brief: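 Kinetic fluorescence (3 min, 1 s intervals) reported intracellular calcium after compound transfer onto TRHR-Hek293 cells pre-loaded with dye for 2 h at 37 °C.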
# [6] = Human pregnane X receptor (PXR) small molecule agonists, qHTS cell viability counter screen (AID 1346977); also: nearly all actives have a fitted effect of over 50% in size
# Method in brief: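 HepG2 cells stably carrying the PXR-Luc reporter are cultured with 5% charcoal-stripped FBS and treated with compounds for 24hr. CellTiter-Fluor is added at 23hr and fluorescence is read after 1hr.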
# [7] = Caspase-3/7 induction in HepG2 cells by small molecules, qHTS assay (AID 1346978); also: nearly all actives have a fitted effect of over 15% in size
# Method in brief: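 Wild-type HepG2 cells, 2,000/well, settled 5 hr at 37 C and 5% CO2, then compound-treated for 17 hr; caspase-3/7 activity read by luminescent Caspase-Glo 3/7 after 30 min at room temperature.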
# [8] = Caspase-3/7 induction in CHO-K1 cells by small molecules, qHTS cell viability counter screen (AID 1346979); also: nearly all actives have a fitted effect of over 35% in size
# Method in brief: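 Seeding: 1,500 CHO-K1 cells/well. Rest: 5hr, 37C. Treatment: compounds in DMSO, 16hr. Read: CellTiter-Fluor, 1hr, fluorescence.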
# [9] = Caspase-3/7 induction in CHO-K1 cells by small molecules, qHTS assay (AID 1346980); also: nearly all actives have a fitted effect of over 15% in size
# Method in brief: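 Wild-type CHO-K1 cells exposed to compounds for 17hr at 37 C, 5% CO2. Caspase-3/7 activity then measured by Caspase-Glo 3/7 luminescence after 30min at room temperature.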
# [10] = Caspase-3/7 induction in HepG2 cells by small molecules, qHTS cell viability counter screen (AID 1346981); also: series mostly up to about 92 µM; nearly all actives have a fitted effect of over 30% in size
# Method in brief: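 The parent HepG2 line is plated at 2,000 cells per well and rested 5 hr before compound pinning from DMSO stocks. Following a 16-hr treatment at 37 C, a fluorogenic live-cell substrate (CellTiter-Fluor) reports viability after 1 hr.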
# [11] = target: Nuclear receptor subfamily 1 group I member 2 (Homo sapiens) (UniProt O75469); experiment: Human pregnane X receptor (PXR) small molecule agonists, qHTS assay (AID 1346982); also: nearly all actives have a fitted effect of over 35% in size
# Sequence of Nuclear receptor subfamily 1 group I member 2 (Homo sapiens) (O75469 whole entry, looked up): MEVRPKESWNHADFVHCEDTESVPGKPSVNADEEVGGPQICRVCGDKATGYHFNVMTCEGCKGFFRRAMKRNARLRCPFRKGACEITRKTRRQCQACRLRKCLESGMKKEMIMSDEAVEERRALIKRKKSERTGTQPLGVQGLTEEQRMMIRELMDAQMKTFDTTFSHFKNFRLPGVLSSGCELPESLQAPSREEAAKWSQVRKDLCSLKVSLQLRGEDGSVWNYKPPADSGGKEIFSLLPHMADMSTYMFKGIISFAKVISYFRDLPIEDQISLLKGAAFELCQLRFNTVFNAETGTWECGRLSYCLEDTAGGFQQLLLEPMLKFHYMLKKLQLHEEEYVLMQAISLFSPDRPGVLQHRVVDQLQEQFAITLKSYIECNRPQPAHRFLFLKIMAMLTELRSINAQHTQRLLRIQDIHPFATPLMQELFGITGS
# Method in brief: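 After plating in 5% charcoal-stripped FBS and a 5 hr rest, PXR-Luc HepG2 cells received compounds in DMSO. Following 24 hr at 37 C, ONE-Glo was added and light output read.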
# [12] = target: Cytochrome P450 2D6 (Homo sapiens) (UniProt P10635); experiment: Cytochrome P450 Family 2 Subfamily D Member 6 (CYP2D6) small molecule antagonists: luciferase reporter qHTS assay (AID 1671196); also: nearly all actives have a fitted effect of over 50% in size; also: potency is read from the fitted curve at half-maximal effect; as to activity change, negative = inhibition: series mostly up to about 120 µM
# Sequence of Cytochrome P450 2D6 (Homo sapiens) (P10635 whole entry, looked up): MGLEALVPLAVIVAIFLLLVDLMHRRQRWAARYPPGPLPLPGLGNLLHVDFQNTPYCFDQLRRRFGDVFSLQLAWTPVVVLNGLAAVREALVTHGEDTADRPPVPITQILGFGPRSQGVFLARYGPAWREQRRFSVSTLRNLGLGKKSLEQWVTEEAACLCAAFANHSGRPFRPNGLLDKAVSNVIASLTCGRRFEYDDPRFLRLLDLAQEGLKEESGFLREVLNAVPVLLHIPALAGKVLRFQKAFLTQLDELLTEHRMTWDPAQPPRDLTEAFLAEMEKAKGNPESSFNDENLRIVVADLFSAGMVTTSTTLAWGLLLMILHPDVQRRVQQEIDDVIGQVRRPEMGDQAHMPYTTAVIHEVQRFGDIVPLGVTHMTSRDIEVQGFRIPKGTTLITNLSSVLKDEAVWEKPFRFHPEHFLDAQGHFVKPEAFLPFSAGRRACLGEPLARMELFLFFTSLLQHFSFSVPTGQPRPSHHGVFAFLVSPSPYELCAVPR
# Method in brief: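 Quantitative HTS of Tox21 chemicals against CYP2D6 using a luminescent proluciferin substrate. After NADPH addition, 1 h room-temperature reaction; luminescence recorded 20 min post detection reagent.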
# [13] = target: Cytochrome P450 2C19 (Homo sapiens) (UniProt P33261); experiment: Cytochrome P450 Family 2 Subfamily C Member 19 (CYP2C19) small molecule antagonists: luciferase reporter qHTS assay (AID 1671197); also: series mostly up to about 120 µM; nearly all actives have a fitted effect of over 65% in size
# Sequence of Cytochrome P450 2C19 (Homo sapiens) (P33261 whole entry, looked up): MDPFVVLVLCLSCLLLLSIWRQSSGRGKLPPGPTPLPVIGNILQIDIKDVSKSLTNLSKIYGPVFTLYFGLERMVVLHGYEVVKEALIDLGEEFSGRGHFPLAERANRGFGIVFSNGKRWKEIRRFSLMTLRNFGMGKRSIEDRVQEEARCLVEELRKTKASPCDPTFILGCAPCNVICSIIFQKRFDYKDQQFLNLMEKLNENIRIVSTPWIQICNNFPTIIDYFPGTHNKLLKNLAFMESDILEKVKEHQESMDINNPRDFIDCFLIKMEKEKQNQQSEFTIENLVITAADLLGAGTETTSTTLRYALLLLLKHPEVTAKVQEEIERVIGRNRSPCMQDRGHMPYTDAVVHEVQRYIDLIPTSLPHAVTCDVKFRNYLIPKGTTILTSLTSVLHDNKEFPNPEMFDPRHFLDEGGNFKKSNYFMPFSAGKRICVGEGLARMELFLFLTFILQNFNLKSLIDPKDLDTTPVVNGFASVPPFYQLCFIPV
# Method in brief: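 First, compounds are pinned into enzyme-substrate mix and held 10 min at room temperature. Second, NADPH regeneration solution is added and plates incubate 1 h at 37C. Third, detection reagent is added and luminescence read after 20 min.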
# [14] = target: Cytochrome P450 2C9 (Homo sapiens) (UniProt P11712); experiment: Cytochrome P450 Family 2 Subfamily C Member 9 (CYP2C9) small molecule antagonists: luciferase reporter qHTS assay (AID 1671198); also: nearly all actives have a fitted effect of over 50% in size; also: potency is read from the fitted curve at half-maximal effect; as to activity change, negative = inhibition: series mostly up to about 120 µM
# Sequence of Cytochrome P450 2C9 (Homo sapiens) (P11712 whole entry, looked up): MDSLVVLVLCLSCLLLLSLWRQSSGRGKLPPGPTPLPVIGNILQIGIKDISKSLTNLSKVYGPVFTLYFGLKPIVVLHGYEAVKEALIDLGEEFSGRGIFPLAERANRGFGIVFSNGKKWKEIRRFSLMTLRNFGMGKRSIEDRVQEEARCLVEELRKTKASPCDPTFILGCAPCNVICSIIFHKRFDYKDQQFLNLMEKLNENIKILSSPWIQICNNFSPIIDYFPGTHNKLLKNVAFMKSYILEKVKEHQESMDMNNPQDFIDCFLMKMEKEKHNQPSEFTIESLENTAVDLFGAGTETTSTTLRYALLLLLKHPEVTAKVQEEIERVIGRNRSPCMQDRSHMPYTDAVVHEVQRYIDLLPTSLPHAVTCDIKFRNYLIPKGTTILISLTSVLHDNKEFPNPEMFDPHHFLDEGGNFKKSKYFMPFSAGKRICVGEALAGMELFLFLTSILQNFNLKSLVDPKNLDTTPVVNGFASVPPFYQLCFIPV
# Method in brief: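 P450-Glo proluciferin substrate with CYP2C9 enzyme; 10 min RT preincubation, then NADPH regeneration 1 h at 37C; luciferin detection reagent 20 min RT, luminescence in relative luminescence units.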
# [15] = target: Cytochrome P450 1A2 (Homo sapiens) (UniProt P05177); experiment: Cytochrome P450 Family 1 Subfamily A Member 2 (CYP1A2) small molecule antagonists: luciferase reporter qHTS assay (AID 1671199); also: nearly all actives have a fitted effect of over 50% in size; also: potency is read from the fitted curve at half-maximal effect; as to activity change, negative = inhibition: series mostly up to about 120 µM
# Sequence of Cytochrome P450 1A2 (Homo sapiens) (P05177 whole entry, looked up): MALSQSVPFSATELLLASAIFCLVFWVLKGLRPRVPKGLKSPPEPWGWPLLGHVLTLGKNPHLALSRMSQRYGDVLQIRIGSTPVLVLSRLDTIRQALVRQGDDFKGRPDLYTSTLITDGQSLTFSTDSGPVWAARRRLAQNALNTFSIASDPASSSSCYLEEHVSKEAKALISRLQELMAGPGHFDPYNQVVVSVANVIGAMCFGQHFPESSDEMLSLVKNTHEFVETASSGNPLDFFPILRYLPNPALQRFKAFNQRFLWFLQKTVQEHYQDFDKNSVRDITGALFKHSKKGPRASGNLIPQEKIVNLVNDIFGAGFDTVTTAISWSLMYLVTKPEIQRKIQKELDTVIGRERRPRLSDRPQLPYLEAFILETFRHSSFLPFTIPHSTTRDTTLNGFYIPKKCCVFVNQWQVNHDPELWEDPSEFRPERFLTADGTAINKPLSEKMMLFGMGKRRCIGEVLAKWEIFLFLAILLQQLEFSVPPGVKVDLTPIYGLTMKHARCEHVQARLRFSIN
# Method in brief: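 Quantitative high-throughput format using the P450-Glo CYP1A2 system. Reaction initiated by NADPH regeneration solution, 1 h at room temperature, then stopped with detection reagent; luminescence measured 20 min later.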
# [16] = target: Voltage-gated inwardly rectifying potassium channel KCNH2 (Homo sapiens) (UniProt Q12809); experiment: Human Ether-a-go-go-Related Gene (hERG) channel small molecule antagonists: fluorescence cell-based qHTS assay (AID 1671200); also: nearly all actives have a fitted effect of over 50% in size; also: potency is read from the fitted curve at half-maximal effect;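 as to activity change, negative = inhibition: hERG-expressing U2OS cells given a thallium stimulus after FluxOR II dye loading; series mostly up to about 77 µM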
# Sequence of Voltage-gated inwardly rectifying potassium channel KCNH2 (Homo sapiens) (Q12809 whole entry, looked up): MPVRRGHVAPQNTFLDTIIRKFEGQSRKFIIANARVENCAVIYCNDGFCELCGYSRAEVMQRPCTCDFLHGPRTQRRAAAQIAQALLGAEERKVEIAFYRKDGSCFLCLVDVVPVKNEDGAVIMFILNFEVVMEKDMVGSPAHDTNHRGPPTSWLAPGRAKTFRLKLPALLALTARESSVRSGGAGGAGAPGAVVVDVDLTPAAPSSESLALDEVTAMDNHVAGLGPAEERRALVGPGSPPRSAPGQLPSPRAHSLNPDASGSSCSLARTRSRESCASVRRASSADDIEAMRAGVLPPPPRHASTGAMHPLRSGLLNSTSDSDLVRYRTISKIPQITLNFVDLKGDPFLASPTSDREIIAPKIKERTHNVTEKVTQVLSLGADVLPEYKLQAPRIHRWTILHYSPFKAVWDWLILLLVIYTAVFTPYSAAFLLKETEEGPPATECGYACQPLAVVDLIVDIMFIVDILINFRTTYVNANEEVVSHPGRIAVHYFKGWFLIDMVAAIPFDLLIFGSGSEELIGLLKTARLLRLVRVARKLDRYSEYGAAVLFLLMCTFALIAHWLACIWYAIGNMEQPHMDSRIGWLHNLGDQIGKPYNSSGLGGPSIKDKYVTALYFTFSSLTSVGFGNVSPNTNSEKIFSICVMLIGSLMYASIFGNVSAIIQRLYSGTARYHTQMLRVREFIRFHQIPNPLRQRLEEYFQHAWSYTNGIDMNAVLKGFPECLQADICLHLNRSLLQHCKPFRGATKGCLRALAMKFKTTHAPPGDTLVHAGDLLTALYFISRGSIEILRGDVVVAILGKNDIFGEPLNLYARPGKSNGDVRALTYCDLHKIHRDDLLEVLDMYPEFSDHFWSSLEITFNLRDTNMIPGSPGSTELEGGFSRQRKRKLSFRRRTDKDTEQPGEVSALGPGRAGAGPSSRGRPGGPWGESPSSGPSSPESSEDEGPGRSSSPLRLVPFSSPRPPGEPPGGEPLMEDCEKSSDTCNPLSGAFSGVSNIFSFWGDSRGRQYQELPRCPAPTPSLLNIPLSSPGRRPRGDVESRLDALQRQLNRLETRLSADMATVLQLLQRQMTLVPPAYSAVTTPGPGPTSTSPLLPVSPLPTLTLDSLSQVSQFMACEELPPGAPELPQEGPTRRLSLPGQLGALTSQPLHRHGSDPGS
# Method in brief: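 First, 1000 cells per well are seeded and cultured overnight at 37 C. Next, FluxOR II dye is loaded for 1 h at room temperature, protected from light. After 10 more minutes, stimulus is added and fluorescence is read.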
# [17] = target: Cytochrome P450 3A4 (Homo sapiens) (UniProt P08684); experiment: Cytochrome P450 Family 3 Subfamily A Member 4 (CYP3A4) small molecule antagonists: luciferase reporter qHTS assay (AID 1671201); also: nearly all actives have a fitted effect of over 50% in size; also: potency is read from the fitted curve at half-maximal effect; as to activity change, negative = inhibition: series mostly up to about 120 µM
# Sequence of Cytochrome P450 3A4 (Homo sapiens) (P08684 whole entry, looked up): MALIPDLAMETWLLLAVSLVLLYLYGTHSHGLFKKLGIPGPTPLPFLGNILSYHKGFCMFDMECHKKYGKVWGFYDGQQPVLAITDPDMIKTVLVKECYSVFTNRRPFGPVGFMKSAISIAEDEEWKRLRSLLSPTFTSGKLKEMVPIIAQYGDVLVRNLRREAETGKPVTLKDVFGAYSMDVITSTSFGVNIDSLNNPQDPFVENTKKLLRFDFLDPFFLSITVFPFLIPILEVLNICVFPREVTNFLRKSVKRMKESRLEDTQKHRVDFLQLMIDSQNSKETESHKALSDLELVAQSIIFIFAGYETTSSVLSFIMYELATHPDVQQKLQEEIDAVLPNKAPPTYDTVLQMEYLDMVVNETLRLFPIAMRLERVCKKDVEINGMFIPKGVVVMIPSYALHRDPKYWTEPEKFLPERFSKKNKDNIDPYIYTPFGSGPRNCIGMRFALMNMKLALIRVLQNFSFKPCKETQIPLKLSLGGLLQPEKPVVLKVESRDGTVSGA
# Method in brief: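 Enzyme and proluciferin substrate are mixed with test chemicals for 10 min, then NADPH regeneration system drives turnover for 1 h at room temperature. A detection reagent halts the reaction; luminescence after 20 min gives relative activity.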
smiles,measurement,setting,value
O=C(O)Cc1cccc(-c2cc(CCCCCCc3ccc(O[C@H]4O[C@H](CO)[C@@H](O)[C@H](O)[C@@H]4O)c(-c4cccc(CC(=O)O)c4)c3)ccc2O[C@H]2O[C@H](CO)[C@@H](O)[C@H](O)[C@@H]2O)c1,"viability change, negative = cytotoxic",[1],10.9% [at 0.29 µM]
same,"activity change, negative = cytotoxicity",[2],10.8% [at 0.29 µM]
same,activation,[3],-0.374% [at 0.29 µM]
same,"activity, negative = inhibition",[4],0.417% [at 0.194 µM]
same,activation,[5],-0.342% [at 0.218 µM]
same,"activity change, negative = cytotoxicity",[6],17.5% [at 0.349 µM]
same,caspase activation,[7],0.734% [at 0.349 µM]
same,"activity change, negative = cytotoxicity",[8],2.17% [at 0.349 µM]
same,caspase-3/7 activation,[9],1.55% [at 0.349 µM]
same,"activity change, negative = cytotoxicity",[10],2.65% [at 0.349 µM]
same,activation,[11],-9.1% [at 0.349 µM]
same,"activity change, negative = inhibition",[12],0.276% [at 0.435 µM]
same,"activity change, negative = inhibition",[13],11.7% [at 0.435 µM]
same,"activity change, negative = inhibition",[14],0.681% [at 0.435 µM]
same,"activity change, negative = inhibition",[15],-0.131% [at 0.435 µM]
same,"activity change, negative = inhibition",[16],-0.102% [at 0.29 µM]
same,"activity change, negative = inhibition",[17],0.205% [at 0.435 µM]
CCCCCC1Nc2cc(C(F)(F)F)c(S(N)(=O)=O)cc2S(=O)(=O)N1 (stereo not drawn),outcome,[1],inactive
same,outcome,[2],inactive
same,outcome,[3],inactive
same,outcome,[4],inactive
same,outcome,[5],inactive
same,Potency,[6],inactive
same,outcome,[7],inactive
same,Potency,[8],inactive
same,outcome,[9],inactive
same,Potency,[10],inactive
same,Potency,[11],inactive
same,Potency,[13],inactive
same,Potency,[14],1.55 µM (active)
same,Potency,[15],inactive
same,Potency,[16],23.9 µM (active)
CCN1CN(CC)CN(CC)C1,outcome,[1],inactive
same,outcome,[2],inactive
same,outcome,[3],inactive
same,outcome,[4],inactive
same,outcome,[5],inactive
same,Potency,[6],inactive
same,outcome,[7],inactive
same,Potency,[8],inactive
same,outcome,[9],inactive
same,Potency,[10],inactive
same,Potency,[11],inactive
same,Potency,[12],inactive
same,Potency,[14],inactive
same,Potency,[15],inactive
same,Potency,[16],inactive
same,Potency,[17],inactive
CCOC(=O)CCCCCCCCC(=O)OCC,outcome,[1],inactive
same,outcome,[2],inactive
same,outcome,[3],inactive
same,outcome,[4],inactive
same,outcome,[5],inactive
same,Potency,[6],inactive
same,outcome,[7],inactive
same,Potency,[8],inactive
same,outcome,[9],inactive
same,Potency,[10],inactive
same,Potency,[11],inactive
same,Potency,[12],inactive
same,Potency,[14],31.7 µM (active)
same,Potency,[15],44.8 µM (active)
same,Potency,[16],inactive
same,Potency,[17],inactive
CC(C)CCCCCCOC(=O)C1CCCCC1C(=O)OCCCCCCC(C)C (stereo not drawn),outcome,[1],inactive
same,outcome,[2],inactive
same,outcome,[3],inactive
same,outcome,[4],inactive
same,outcome,[5],inactive
same,Potency,[6],inactive
same,outcome,[7],inactive
same,Potency,[8],inactive
same,outcome,[9],inactive
same,Potency,[10],inactive
same,Potency,[11],inactive
same,Potency,[13],inactive
same,Potency,[16],inactive
CO[Si](CCCCl)(OC)OC,outcome,[1],inactive
same,outcome,[2],inactive
same,outcome,[3],inactive
same,outcome,[4],inactive
same,outcome,[5],inactive
same,Potency,[6],inactive
same,outcome,[7],inactive
same,Potency,[8],inactive
same,outcome,[9],inactive
same,Potency,[10],inactive
same,Potency,[14],39.3 µM (active)
same,Potency,[15],inactive
same,Potency,[16],inactive
same,Potency,[17],3.51 µM (active)
C=COCCOCCOC=C,outcome,[1],inactive
same,outcome,[2],inactive
same,outcome,[3],inactive
same,outcome,[4],inactive
same,outcome,[5],inactive
same,Potency,[6],inactive
same,outcome,[7],inactive
same,Potency,[8],inactive
same,outcome,[9],inactive
same,Potency,[10],inactive
same,Potency,[11],inactive
same,Potency,[13],inactive
same,Potency,[14],inactive
same,Potency,[16],inactive
same,Potency,[17],inactive
CN(C)CCOCCN(C)CCO,outcome,[1],inactive
same,outcome,[2],inactive
same,outcome,[3],inactive
same,outcome,[4],inactive
same,outcome,[5],inactive
same,Potency,[6],inactive
same,outcome,[7],inactive
same,Potency,[8],inactive
same,outcome,[9],inactive
same,Potency,[10],inactive
same,Potency,[11],inactive
same,Potency,[12],20 µM (active)
same,Potency,[13],inactive
same,Potency,[14],inactive
same,Potency,[15],inactive
same,Potency,[16],inactive
same,Potency,[17],inactive
